Activity calls are given as the source filed them. How the source made its calls: active means hit-call score of the fitted dose curve at least 0.9, where 1 is the maximum; inactive means score below 0.9.
Test: ATG_DR4_LXR_CIS: Attagene CIS-FACTORIAL HepG2 Assay for human Liver X Receptor (LXR), DR4 submotif (AID 2282929)
Conditions: HepG2 Attagene DR4 cis-reporter, mRNA transcription; actives raise or lower the signal
How it was run: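 HepG2 cells were transiently transfected with multiple cis-regulated reporter units and dosed for 24 hours. The DR4 reporter mRNA was quantified by RT-PCR, 6-FAM labelling and capillary electrophoresis. Bidirectional fits used DMSO as baseline.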

Row | SMILES | outcome | AC50
1 | CC(C)(c1ccccc1)c1ccc(Nc2ccc(C(C)(C)c3ccccc3)cc2)cc1 | inactive | 
2 | c1ccc2cnccc2c1 | inactive | 
3 | CCC(C)N (configuration not stated) | inactive | 
4 | CCCCC(C=O)CC (configuration not stated) | inactive | 
5 | [Cl][Eu]([Cl])[Cl] | inactive | 
6 | O=C1CCCCC1C1CCCCC1 (configuration not stated) | inactive | 
7 | Nc1cccc(N)n1 | inactive | 
8 | CC(C)(C)C1CCC(=O)CC1 |  | 160 µM (active)
9 | C=CC(=O)OCCCCCCOC(=O)C=C |  | 49.7 µM (active)
10 | CC(C)(CO)C(O)C(=O)NCCCO (configuration not stated) | inactive | 
11 | CCOC(=O)/C=C\C(=O)OCC | inactive | 
12 | CCCCNS(=O)(=O)c1ccccc1 | inactive | 
13 | CCCC(CC)c1ccccc1 (configuration not stated) | inactive | 
14 | CC(C)c1ccc(O)c(C(C)C)c1 | inactive | 
15 | CC(C)COC(=O)CC(C(=O)OCC(C)C)S(=O)(=O)O (configuration not stated) | inactive | 
16 | CC(C)CCOCc1ccccc1 | inactive | 
17 | C=CC(=O)OCC(C)OCC(C)OCC(C)OC(=O)C=C (configuration not stated) |  | 68.8 µM (active)
18 | CCCCCCCCCCCC(=O)N(C)CC(=O)O |  | 97.5 µM (active)
19 | CC=C(C)C(C)=O | inactive | 

Row | SMILES | outcome | AC50
20 | CC(C)CC(=O)OCc1ccccc1 | inactive | 
21 | CCCCCCC=O | inactive | 
22 | O=C1CCCCCCCCCCC1 | inactive | 
23 | C1CNCCN1 | inactive | 
24 | O=C(O)CCC(=O)O | inactive | 
25 | COC(OC)(C(=O)c1ccccc1)c1ccccc1 |  | 49.8 µM (active)
26 | CCCCC1CCC(=O)O1 (configuration not stated) | inactive | 
27 | CC(=O)c1ccc(S(=O)(=O)NC(=O)NC2CCCCC2)cc1 | inactive | 
28 | C=C(C)C(=O)OCC(O)COc1ccc(C(C)(C)c2ccc(OCC(O)COC(=O)C(=C)C)cc2)cc1 (configuration not stated) | inactive | 
29 | CC1CC(=O)CC(C)(C)C1 (configuration not stated) | inactive | 
30 | [Cl][Sc]([Cl])[Cl] | inactive | 
31 | O=S(=O)(O)c1ccc(Nc2nc(Nc3ccc(C=Cc4ccc(Nc5nc(Nc6ccc(S(=O)(=O)O)cc6)nc(N(CCO)CCO)n5)cc4S(=O)(=O)O)c(S(=O)(=O)O)c3)nc(N(CCO)CCO)n2)cc1 | inactive | 
32 | CC(CC=O)CC(C)(C)C (configuration not stated) | inactive | 
33 | C[Si]1(C)O[Si](C)(C)O[Si](C)(C)O[Si](C)(C)O[Si](C)(C)O1 |  | 36.2 µM (active)
34 | CCCCCCCCCCCC(=O)OCC | inactive | 
35 | C=C(C)C(=O)OCCOC(=O)C(=C)C | inactive | 
36 | CCC1COC(=O)O1 (configuration not stated) | inactive | 
37 | CCCCOC(=O)C(C)CC (configuration not stated) | inactive | 

Reference: PubChem BioAssay (EPA / NIEHS)
